# Results published in publication PMC4336329 (PLoS ONE, 2015).
# Among all 310,000 compounds or so, about 14,000 (4.5%) showed an effect of 50% or more. Effects have a minus sign here. The full list was thinned out, with strong results kept by preference.
# Molecular target: human ether-à-go-go-related gene (hERG) potassium channel (human, UniProt Q12809)
# Assay: primary screen, population patch clamp on CHO cells stably expressing hERG; higher = less effect of the substance
# 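Further: peak tail current of the secondary pulse compared with the same well before compound.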
# Sequence of human ether-à-go-go-related gene (hERG) potassium channel (Q12809 whole entry, looked up): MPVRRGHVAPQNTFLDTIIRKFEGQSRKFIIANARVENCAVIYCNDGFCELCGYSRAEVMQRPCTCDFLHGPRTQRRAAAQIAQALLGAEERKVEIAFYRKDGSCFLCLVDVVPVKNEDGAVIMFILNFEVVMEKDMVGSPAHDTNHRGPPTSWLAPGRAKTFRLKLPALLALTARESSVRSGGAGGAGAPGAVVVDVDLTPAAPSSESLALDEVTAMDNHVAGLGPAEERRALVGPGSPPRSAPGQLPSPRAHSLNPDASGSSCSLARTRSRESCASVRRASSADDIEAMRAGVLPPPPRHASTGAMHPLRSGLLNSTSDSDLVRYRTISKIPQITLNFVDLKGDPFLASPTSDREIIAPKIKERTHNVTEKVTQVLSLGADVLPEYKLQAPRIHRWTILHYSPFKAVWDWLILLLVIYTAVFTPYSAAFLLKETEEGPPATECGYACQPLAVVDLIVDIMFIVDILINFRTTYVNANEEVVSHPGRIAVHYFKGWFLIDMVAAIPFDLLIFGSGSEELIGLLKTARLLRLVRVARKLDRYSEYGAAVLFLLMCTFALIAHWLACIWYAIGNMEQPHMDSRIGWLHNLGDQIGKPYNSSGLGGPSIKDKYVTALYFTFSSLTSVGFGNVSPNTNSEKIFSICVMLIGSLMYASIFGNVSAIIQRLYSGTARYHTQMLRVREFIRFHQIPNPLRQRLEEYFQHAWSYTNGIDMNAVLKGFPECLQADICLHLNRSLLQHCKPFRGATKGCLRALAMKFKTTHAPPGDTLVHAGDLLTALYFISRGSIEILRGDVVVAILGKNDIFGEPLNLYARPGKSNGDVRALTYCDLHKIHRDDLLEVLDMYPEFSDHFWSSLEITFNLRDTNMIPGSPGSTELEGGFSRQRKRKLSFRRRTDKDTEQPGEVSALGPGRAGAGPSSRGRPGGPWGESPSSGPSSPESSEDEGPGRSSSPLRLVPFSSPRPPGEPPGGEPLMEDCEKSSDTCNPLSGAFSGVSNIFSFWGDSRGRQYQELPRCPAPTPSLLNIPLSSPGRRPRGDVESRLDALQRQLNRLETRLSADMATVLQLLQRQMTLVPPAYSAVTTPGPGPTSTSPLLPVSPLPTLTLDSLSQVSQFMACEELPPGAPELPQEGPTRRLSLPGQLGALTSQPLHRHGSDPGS
row,SMILES,"hERG current change (%, negative = inhibition) at 10uM [%]"
1,CCOCCCNC(=O)c1cc(Sc2ccc(F)cc2)nc2ccccc12,-12.4
2,CCOC(=O)N1CCN(c2nc3ccccc3nc2C(C#N)C(=O)NCCc2ccccc2)CC1 (stereo not drawn),7.98
3,CCOC(=O)C1=C(N)Oc2cc(O)ccc2C1c1cccc([N+](=O)[O-])c1 (stereo not drawn),-11.3
4,COc1ccccc1CCNC(=O)c1c(C)nn(CC(C)C)c1Cl,-4.9
5,COc1ccc(OC)c(/C=C2\S/C(=N/NC(=O)c3ccc4ccccc4c3)NC2=O)c1,16.5
6,CCCS(=O)(=O)c1c(S(=O)(=O)CCC)c2cc(CC)ccn2c1C(=O)OC,-29.2
7,S=C(Nc1ccccc1Cl)N(Cc1cccnc1)Cc1ccco1,-4.94
8,Cc1cccc(C(=O)OCC(=O)NC(=O)Cc2ccccc2)c1O,13.8
9,Cc1ccc(C(=O)N/N=C\c2ccc(-c3ccc(Cl)c(Cl)c3)o2)cn1,-44.9
10,O=C1c2ccccc2-c2ncnc3c(N4CCOCC4)cc(N4CCOCC4)c1c23,-60
11,Cc1ccccc1N/N=C/c1ccc(N2CCOCC2)cc1,-2.55
12,CCC1CCC(N2CCN(c3ccc([N+](=O)[O-])cc3)CC2)CC1 (stereo not drawn),-79.8
13,CCOc1cc(CNCCCN2CCOCC2)cc(Br)c1OCc1ccccc1Cl.Cl,-64.9
14,CCOc1cc(CNC(CC)CO)ccc1OCC(=O)Nc1cccc(C(F)(F)F)c1 (stereo not drawn),-68.3
15,Cc1ccc(CSCc2ccc(C(=O)O)o2)cc1,21.8
16,O=C(c1cccc(C(F)(F)F)c1)C1CCCN(Cc2cccn2-c2ccccn2)C1 (stereo not drawn),-83.5
17,C=CCSc1nc2ccccc2n2cnnc12,-18.5
18,OCCCc1nc2ccccc2n1CCCCOc1ccccc1,-57.2
19,O=C(O)c1ccc(CSc2nnnn2-c2ccc(F)cc2)cc1,-9.84
20,CN(C)c1ccc(CN2CCCCC2)cc1,14.9
21,COC(=O)c1ccc(-c2nc(CN3CCC(C(=O)N4CCOCC4)CC3)c(C)o2)cc1,-7.65

row,SMILES,"hERG current change (%, negative = inhibition) at 10uM [%]"
1,Cc1ccccc1N1CCN(c2ncnc3scc(-c4cccs4)c23)CC1,-1.45
2,O=C(CN1CCCCC1)NNc1nc(-c2ccccc2)c2cc(Br)ccc2n1,-55.4
3,CCOC(=O)C1CCCN(C(=O)c2cn(CC)c3ccc(S(=O)(=O)N(C)C)cc3c2=O)C1 (stereo not drawn),11.9
4,Cc1ccc(C)c(-c2[nH]ncc2CN2CCCC(CO)(Cc3ccccc3C)C2)c1 (stereo not drawn),-47.8
5,CN(C)CCn1c(=O)n(-c2ccc(F)cc2)c(=O)c2c3c(sc21)CCCCC3,-18.6
6,O=[N+]([O-])c1ccc2c(c1)nc1n2CCSC1,-19.2
7,CC(C)NC(=O)c1sc2c(c1C(=O)Nc1cccnc1)CCCC2,-69.7
8,CN(CCO)c1ncnc2c1sc1nc(N3CCOCC3)c3c(c12)CCC3,-55.2
9,Cc1c(-c2ccccc2)c(=O)oc2ccc(O)cc12,13.8
10,Cc1ccc(S(=O)(=O)/N=C2/C=C(C3C(=O)CC(C)(C)CC3=O)C(=O)c3ccccc32)cc1,0.322
11,CCCn1c(N2CCN(CC(=O)NCc3cccs3)CC2)nc2ccccc21,-74.7
12,CCOc1cc(C(=S)N2CCOCC2)ccc1OC(=O)c1cccc(C)c1,-42
13,COc1ccc(S(=O)(=O)N2CCN(c3cc(-c4ccccc4)nc4ncnn34)CC2)cc1,-53.3
14,Cc1ccc(SCC(=O)OCC(=O)N(C)CC(=O)Nc2ccc(F)cc2)cc1C,-38.7
15,CCOC(=O)CSc1nc2ccccc2c(=O)n1Cc1ccco1,-18.1
16,Cc1ccccc1NC1=CC(=O)CC(C)(C)C1,-0.789
17,Cc1cnc(C(=O)OCC(=O)N2CCN(C(=O)c3ccco3)CC2)cn1,-8.85
18,CC(=O)c1c(C)[nH]c(C(=O)OCn2nnc3ccccc3c2=O)c1C,9.87
19,Cc1cc(C)nc(N(C#N)CC(=O)c2ccccc2)n1,-42.9
20,CCOC(=O)C1(CCCc2ccccc2)CCN(C(=O)c2cncs2)CC1,-55
21,CCOC(=O)C1CCN(C(=O)CCc2ccccc2)CC1,2.13

row,SMILES,"hERG current change (%, negative = inhibition) at 10uM [%]"
1,Cl.OCCNCc1c(OCc2ccc(Cl)cc2)ccc2ccccc12,-77.4
2,Cc1cccc(NC(=O)CCN2CCN(C)CC2)c1.Cl,6.48
3,COc1ccc(C2c3[nH]c4ccccc4c3CCN2CCCn2cccn2)cc1C (stereo not drawn),-38.9
4,CC(NC(=O)CCNC(=O)c1ccco1)c1ccc(F)cc1 (stereo not drawn),12.3
5,Cc1ccc(Nc2nc(N)nc(CN3CCCCCC3)n2)c(C)c1,-45.8
6,Cc1cc(-c2cccs2)c2c(N)c(C(=O)c3ccc4c(c3)OCO4)sc2n1,5.2
7,CCOc1ccc(S(=O)(=O)NCCC(=O)NCc2cccnc2)cc1,4.31
8,CCCCCCNS(=O)(=O)c1ccc(NC(=O)C2CCCO2)cc1 (stereo not drawn),-21.8
9,Cc1c(C(=O)Nc2ccc(F)c(F)c2)oc2ccc(S(=O)(=O)N3CCCCC3)cc12,-0.731
10,COc1ccc(S(=O)(=O)c2ccc(OC)c(OC)c2)cc1OC,-12.2
11,Cc1cccc(N2CCN(CC(=O)Nc3ccccc3[N+](=O)[O-])CC2)c1C,-0.256
12,Cc1ccc2[nH]c(=O)c(CN(Cc3cccs3)C(=S)NCC3CCCO3)cc2c1 (stereo not drawn),8.11
13,Cc1ccc(C(=O)Nc2cccc(C(F)(F)F)c2)cc1NC(=O)c1nccn1C,1.96
14,Cc1ccc(OCc2nnc(SCC(=O)Nc3sc(C)c(C)c3C#N)n2C)cc1,12.8
15,Cc1ccc(S(=O)(=O)N/N=C\c2cn(CC(N)=O)c3ccccc23)cc1C,5.21
16,CCOc1cc(CNC(C)(C)C)ccc1OCC(=O)Nc1cccc(C(F)(F)F)c1.Cl,-13.7
17,Cc1ccc(S(=O)(=O)c2cc3c(=O)n4ccccc4nc3n(C3CCCC3)c2=N)cc1,6.01
18,Cc1ccc(OCC(=O)N2CCN(C(=O)CCC3CCCC3)CC2)cc1,-54.3
19,Cn1c(=O)c2c(nc(SCCN3CCCCC3)n2Cc2ccc(Cl)cc2)n(C)c1=O,-72.3
20,O=NN1CCN(c2ccncc2S(=O)(=O)N2CCCCC2)CC1,10.6
21,Cl.Oc1ccc(C2=CCNCC2)cc1O,10.1
